Laboratory results published in PubChem BioAssay (NCI).
Several values for one entry are separate records, joined by “and”; a condition that tells them apart may be missing. Equal values may be shown once. About 83,000 compounds went through this panel and 20% of them were active in at least one assay; those are over-represented in the sample as a whole.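 Cell lines were cultured in 96-well plates, exposed to a single compound concentration, and assessed for percent growth 48 hours later.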 Activity calls are given as the source filed them. How the source made its calls: active means growth percent below 10; inactive means the rest.

The compounds below were run on UACC-257 melanoma (assay: NCI-60 one-dose screen, 48 h (100 = growth as untreated, 0 = no growth, -100 = all killed)). Settings: 10 µM.

Structure (SMILES)	growth
NNc1ccc2ccccc2c1	107% (inactive) and 105% (inactive)
NC1=C(Cl)C(=O)c2ccccc2C1=O	56.6% (inactive)
Nc1ccc2cc3ccc(N)cc3nc2c1	107% (inactive) and -17.1% (active)
CO[C@H](C(=O)[C@@H](O)[C@@H](C)O)[C@@H]1Cc2cc3cc(OC4CC(OC5CC(O)C(O)C(C)O5)C(O)C(C)O4)c(C)c(O)c3c(O)c2C(=O)[C@H]1OC1CC(OC2CC(OC3CC(C)(O)C(O)C(C)O3)C(O)C(C)O2)C(O)C(C)O1 (stereo partly specified)	4.4% (active)
CCC(C)(C)c1cc(O)c(C(C)(C)CC)cc1O	51% (inactive)
Cc1cc(NS(=O)(=O)c2ccc(N=Nc3cc(N=Nc4ccc(S(=O)(=O)Nc5cc(C)nc(C)n5)cc4)c4c(NC(=O)C(Cl)Cl)cccc4c3OC(=O)C(Cl)Cl)cc2)nc(C)n1 (tested in a mixture with another compound)	101% (inactive) and 92.8% (inactive)
O=C(Nc1ccc(C(=O)O)c(O)c1)c1ccccc1	98.5% (inactive) and 94.3% (inactive)
CC(=O)Nc1cc(C)ccc1C	101% (inactive)
CCCCCCCCCCCCCCCCCCOCC(COP(=O)([O-])OCC[N+](C)(C)C)OC (stereo unspecified)	95% (inactive)
CCCC1CCC(=C2C(=O)CCC2=O)O1 (stereo unspecified)	106% (inactive) and 95.3% (inactive)
COC(=O)C1C(O)C(C)C(O)C(C)C=C(C)C2=C3C(=C(C)C(=O)c4c(O)c(c(C)c(OC(C)=O)c43)NC(=O)C(C)=C/C=C\C(C)C(O)C(C)C1O)OCO2 (stereo unspecified)	118% (inactive)
